In the library only some 4.6% were active in any assay of this set; here they are far more common.
D1 antagonist – blocks dopamine activation of the human D1 receptor | HEK293 TREx D1 cells, calcium flux, dopamine EC80; active compounds read low | activity change, negative = inhibition, % at 10 µM | 360,000 compounds, 3.2% hits | AID 504652 | P21728; in the data active means activity change below about -30%; further: on the % scale 0 is the no-effect control and ±100 the full control effect
Target sequence (P21728 whole entry, looked up): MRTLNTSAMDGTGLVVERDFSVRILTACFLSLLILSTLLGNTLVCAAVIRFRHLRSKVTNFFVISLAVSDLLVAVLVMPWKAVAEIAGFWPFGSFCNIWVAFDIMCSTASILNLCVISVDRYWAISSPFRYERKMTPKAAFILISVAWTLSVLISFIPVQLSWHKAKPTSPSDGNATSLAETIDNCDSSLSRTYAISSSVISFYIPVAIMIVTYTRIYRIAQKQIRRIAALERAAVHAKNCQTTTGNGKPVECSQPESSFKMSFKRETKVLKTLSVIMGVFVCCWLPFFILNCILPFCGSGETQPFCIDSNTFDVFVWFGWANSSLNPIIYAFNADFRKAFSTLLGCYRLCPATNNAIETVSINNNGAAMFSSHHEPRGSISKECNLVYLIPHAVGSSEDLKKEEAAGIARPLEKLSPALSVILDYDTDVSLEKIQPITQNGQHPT
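Kinetic fluorescence of a calcium dye serves as the read-out. D1-expressing Hek293 Trex cells, induced overnight at 30 C, are exposed to compound for 180 s before an EC80 dopamine addition, then read 180 s further.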
D1 agonist – human D1 receptor agonism; HEK293 T-REx D1 cells, calcium flux, agonist mode; activation, % at 2 µM; 360,000 compounds, 1% hits; further: 0% is about no effect
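Tetracycline-induced HEK293 TREx D1 cells, force-coupled to calcium signalling, were dye-loaded with a no-wash calcium kit. Compound was pin-added after a 10 s baseline. Fluorescence was read kinetically at 1 cycle/s for 180 s, with calcium rises flagged as agonism.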
TRHR PAM – allosteric enhancers of human TRH receptor; TRHR cells, fluo-8 calcium fluorescence, EC20 TRH enhancement; AID 493056; P34981; 360,000 compounds, 0.66% hits; enhancement, % at 2 µM; in the data active means enhancement above about 30%; further: 0% is about no effect
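Enhancer read-out: after compound pinning and an initial kinetic agonist-mode read, an EC20 of TRH (10 nM final) was injected and fluo-8 calcium signal (Ex 480/Em 530) followed at 1 s/cycle for 100 cycles in TRHR-expressing cells.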
D1 PAM – enhances dopamine response at the human D1 receptor; P21728; HEK293 TREx D1 cells, calcium flux, dopamine EC20 potentiation; 360,000 compounds, 0.036% hits; potentiation, % at 10 µM; in the data active means potentiation above about 30%; further: 0% is about no effect
TRHR agonist – agonists of human TRH receptor; 360,000 compounds, 0.18% hits; activation, % at 2 µM; AID 493084; P34981; TRHR cells, calcium flux fluo-8, FDSS agonist mode; further: 0% is about no effect
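Fluo-8-loaded TRHR cells; 10 s baseline, compound added, kinetic Ca2+ fluorescence read 1/s, agonist mode.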
Numbers without * were called inactive; . = no result shown. Unless noted, no stated cut-off is given here; in the data, active means activation above about 30%; inactive means the rest.

SMILES	D1 antagonist	D1 agonist	TRHR PAM	D1 PAM	TRHR agonist
C=CCOc1ccc(CN(C)c2ccc(S(=O)(=O)N3CCN(C)CC3)cc2[N+](=O)[O-])cc1	-36*	14	-3	-18	2
COc1ccccc1/C=C1\SC(=O)N(CC(=O)NCCCn2ccnc2)C1=O	-10	2	1	-4	0
Cc1ccc(C)c(Cn2c(=O)n(C(C)C)c(=O)c3oc4ccccc4c32)c1	-80*	0	12	-2	1
O=C(O)c1ccc(-n2c(/C=C/c3ccccc3)nc3ccccc3c2=O)cc1	-5	0	-7	12	0
CC(C)(C)c1ccc(OCC(=O)NC(Cc2c[nH]c3ccccc23)C(=O)O)cc1 (stereo unspecified)	13	49*	-5	-1	1
CCCCC(CC)COC(=O)CCCCC(=O)OCC(CC)CCCC (stereo unspecified)	.	-1	4	-3	1
CC(C)N(c1nnc(N)s1)C(C)C	-31*	-1	6	-6	0
O=C(COc1ccc(Cl)cc1)Nc1ncc([N+](=O)[O-])s1	-32*	28	-10	-4	4
CCOc1ccccc1OCCCOc1ccc(C)cc1Cl	-86*	3	-4	-6	1
O=C(Nc1ccccc1C(F)(F)F)NC1CCCCCCC1	-31*	3	-4	-5	1
CCN1CCN(CCCNC(=O)C2CCCN(c3nc4c(C)cc(C)cc4s3)C2)CC1 (stereo unspecified)	-35*	-1	4	-9	0
COc1ccc(NC(=O)C(=O)c2cc(C)n(-c3ccc(C)cc3)c2C)cc1Cl	-53*	4	-2	-2	0
Cc1ccc(C(=O)N(CC(=O)NC2CCCC2)c2ccc3c(c2)OCCO3)s1	-55*	0	-6	-7	-1
NS(=O)(=O)c1ccc(CCNS(=O)(=O)Cc2ccc(Cl)cc2)cc1	-1	-2	5	1	0
O=C(CCSc1nnc2ccc3ccccc3n12)Nc1ccc(F)cc1	-9	4	4	-6	0
COc1ccc(N2CCN(C(CNC(=O)C(=O)NCCCN(C)C)c3cccnc3)CC2)cc1 (stereo unspecified)	-35*	1	-2	-2	0
COc1ccc(NC(=O)Cn2ccc3c(OC)cccc3c2=O)cc1	12	4	7	-2	1
CCN(CC)S(=O)(=O)c1ccc2c(c1)N(CC(=O)NCc1ccco1)C(=O)CO2	3	1	6	7	0
COc1ccc(COC(=O)CCS(=O)(=O)c2ccc(C)cc2)cc1	-44*	7	4	1	-1
Cn1nnnc1SCCCNCc1ccc(-c2ccc(Br)cc2)o1	-21	41*	2	0	1
CCN(CC)S(=O)(=O)c1ccc(NC(=O)COC(=O)CNS(=O)(=O)/C=C/c2ccccc2)cc1	-31*	6	7	-6	-1
Cc1ccc2nc(N3C(=O)C(O)=C(C(=O)c4ccc(C)o4)C3c3cccc(O)c3)sc2c1 (stereo unspecified)	-35*	4	-2	-4	1
Cc1ccc(-c2cc(C(=O)Nc3cc(C)ccc3O)no2)cc1	-8	3	0	2	0
CCN(Cc1ccccc1)C(=O)C(C)OC(=O)c1cc(S(=O)(=O)Nc2c(C)n(C)n(-c3ccccc3)c2=O)ccc1C (stereo unspecified)	-69*	1	7	-1	-1
O=C(CCCNC(=O)/C(=C/c1ccc(Br)cc1)NC(=O)c1ccccc1)OCc1ccccc1	5	1	18	-3	1
SMILES	D1 antagonist	D1 agonist	TRHR PAM	D1 PAM	TRHR agonist
CCCc1cc(C(=O)Nc2cc(Cl)ccc2O)no1	-4	1	1	-7	1
Cc1cc(Br)ccc1NC(=O)CNC(=O)c1ccc(-n2cncn2)c([N+](=O)[O-])c1	-8	-1	12	-5	0
Cc1ccc(NC2=NC3(CCCC3)N=C(N)N2)c(C)c1	-37*	1	-6	-4	-1
Cn1cc(C(=O)N2CCc3ccccc3C2)c(=O)c2cc(S(=O)(=O)N3CCOCC3)ccc21	-6	-2	7	0	1
CCN(CC)S(=O)(=O)c1ccc(NC(=O)[C@H](CCSC)N2Cc3ccccc3C2=O)cc1	1	4	7	-3	0
CC(=O)Nc1cccc(NC(=O)CCn2c(=O)sc3ccccc32)c1	-90*	3	5	-4	0
CC(=O)Nc1ccc(S(=O)(=O)Nc2cccc3cccnc23)cc1	-55*	2	-1	-7	1
Cc1cc(C)c2c(n1)sc1c(-c3ccccc3)c(C#N)c(N)nc12	12	2	-3	-7	0
Cc1cc2c(s1)c1cnn(Cc3cc(F)ccc3F)c(=O)c1n2C	-1	5	1	7	-1
Cc1ccc2cc(CN(C(=O)c3ccco3)c3cccc(C)c3C)c(=O)[nH]c2c1	6	2	5	-2	0
COc1ccc(-c2nc(CS(=O)(=O)CC(=O)NCCCN3CCN(C)CC3)c(C)o2)cc1	-38*	0	1	-5	0
O=c1c2ccccc2sn1-c1cc(S(=O)(=O)N2CCOCC2)ccc1N1CCOCC1	7	29	-3	-10	0
Cc1cccc(Oc2nccc(C(F)(F)F)c2C(=O)Nc2ccc(F)cc2F)c1	-54*	3	5	3	0
CC(=O)c1ccc(N2CCN(C(=S)Nc3ccc(Oc4ccccc4)cc3)CC2)cc1	-33*	6	1	-3	0
Cc1ccccc1OCCOC(=O)c1ccc(S(=O)(=O)N2CCCC2)cc1	-31*	13	-12	-1	2
CS(=O)(=O)/C(C#N)=C/c1cccn1S(=O)(=O)c1ccccc1	-16	3	0	-4	0
CC[C@@H]1CC=C[C@H]2[C@H]1C(=O)N(Cc1ccccc1)[C@H]2c1ccc(OC)c(Cl)c1	28	2	1	3	0
O=C(Cn1ccc2cc(S(=O)(=O)N3CCCCC3)ccc21)NCCc1ccccc1Cl	0	4	-9	1	0
CCCCc1cc(=O)oc2cc(C)cc(OC(C)C(=O)NCc3cccnc3)c12 (stereo unspecified)	-30	1	-9	-4	0
COCCN(C(=S)Nc1ccccc1C)C(C)c1ccco1 (stereo unspecified)	-71*	3	-1	-5	0
CCOC(=O)Cc1csc(NC(=O)c2sc3nc4c(C)cc(C)cc4cc3c2N)n1	2	85*	21	-3	38*
CC(C)c1ccccc1NC(=O)CSc1nnc(COc2ccccc2)o1	-24	2	3	-3	0
CCC1(c2ccc(F)cc2)NC(=O)N(CC(=O)Nc2cccnc2Cl)C1=O (stereo unspecified)	6	43*	4	5	5
Cc1cc(C(=O)N2CCCC(C(=O)c3cccc4ccccc34)C2)nc(C)n1 (stereo unspecified)	-61*	0	1	-7	-6
